# PubChem BioAssay (EPA / NIEHS)
# Records with an inconclusive call do not appear. Active and inactive are the calls of the source. Rule for the calls: active = hit-call score of the fitted dose curve at least 0.9, where 1 is the maximum; inconclusive = response in the unintended direction; inactive = score below 0.9.
# Test: TOX21_p53_BLA_p4_viability: Viability Assessment in the Tox21 HCT-116 p53 Agonism Beta-lactamase Assay, Phase 4 (AID 2283597);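 note: hits lower the luminescence signal meaning cytotoxicity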
# Description: TOX21_p53_BLA_p4 is a cell-based, single-readout assay that uses HCT116, a human intestinal cell line, […] in a 1536-well plate.TOX21_p53_BLA_p4_viability is an assay readout measuring cellular ATP content and detected with CellTiter-Glo Luciferase-coupled ATP quantitation.TOX21_p53_BLA_p4_viability used a type of viability reporter where loss-of-signal activity can be used to understand changes in the cell viability. Furthermore, this assay endpoint can be referred to as a secondary readout, because this assay has produced multiple assay endpoints where this one serves a viability function. To generalize the intended target to other relatable targets, this assay endpoint is annotated to the cell cycle intended target family, where the subfamily is cytotoxicity.
# Thawing Method: Place 14 mL of pre-warmed thaw medium into a 15 mL of conical tub. Remove the vial of cells to be thawed from liquid nitrogen and thaw rapidly by placing at 37C in a water bath with gentle agitation for 1-2 minutes. Decontaminate the vial by wiping with 70% ethanol before opening in a biological safety cabinet. Transfer the vial contents drop-wise into 14 mL of thaw medium in a sterile 15-mL conical tub. Centrifuge cells at 900 rpm for 4 minutes and resuspend in thaw medium. Transfer contents to the T75 tissue culture flask containing Thaw Medium and place flask in a humidified 37C/5% CO2 incubator. Switch to growth medium at first passage.Propagation Method: Aspirate medium, rinse once in DPBS, add 0.25% Trypsin/EDTA and swirl to coat the cell evenly. Add an equal volume of Growth Medium to inactivate Trypsin after 2-3 minutes incubation at 37C. Centrifuge cells at 900 rpm for 4 minutes and resuspend in growth medium. Cell should be passage or fed at least twice a week.Assay Protocol: Harvest cells from culture in growth medium and resuspend in assay medium. 2.2 Dispense 4000 cells/5 uL/well into 1536-well black/clear bottom plates using a Multidrop dispenser. After the cells were incubated at 37C for 5 hours, 23 nL of compounds dissolved in DMSO were transferred to the assay plate by a PinTool resulting in a 217-fold dilution. Incubate the plates for 16 hours at 37C, 5% CO2. Add 1 uL of 6X LiveBLAzer FRET B/G (CCF4-AM) Substrate Mixture to each well using a BioRAPTR dispenser and incubate the plates at room temperature for 2 hours. Measure fluorescence intensity at 460 and 530 nm emission and 405 nm excitation by an Envision detector. Data is expressed as the ratio of 460nm/530nm emissions. Add 4 uL of Cell-titer Glo to each well using BioRAPTR and incubate the plates at room temperature for […]. For cell viability readout that measures cytotoxicity, 4 ul/well of CellTiter-Glo reagent was added into the assay plates using a Flying Reagent Dispenser. After 30 min incubation at room temperature, the luminescence intensity in the plates was measured using a ViewLux plate reader.
SMILES,outcome,AC50
O=c1cccccc1O,inactive,
O=C(CCC1CCN(Cc2ccccc2)CC1)c1ccc2c(c1)NCCCC2,inactive,
Cc1c(N)cccc1Cl,inactive,
CC(C)c1nc(N(C)S(C)(=O)=O)nc(-c2ccc(F)cc2)c1/C=C/C(O)CC(O)CC(=O)O (stereo not given),inactive,
O=P(O)(O)C(O)(Cc1cccnc1)P(=O)(O)O,inactive,
O=C(O)COc1ccc(C(=O)c2cccs2)c(Cl)c1Cl,inactive,
c1ccc(CN(CC2=NCCN2)c2ccccc2)cc1,inactive,
N/C(=N\N=Cc1ccc(Cl)cc1)NN=Cc1ccc(Cl)cc1,inactive,
CC/C=C\CC/C=C/C(OCC)OCC,inactive,
COc1c(C)c2c(c(O)c1C/C=C(\C)CCC(=O)O)C(=O)OC2,,0.224 µM (active)
Cc1c(-c2ccccc2)oc2c(C(=O)OCCN3CCCCC3)cccc2c1=O,inactive,
CCOC(=O)[C@H](CCc1ccccc1)N[C@@H](C)C(=O)N1[C@H](C(=O)O)C[C@@H]2CCC[C@@H]21,inactive,
O=C(c1ccccc1)c1cc(Cl)ccc1O,inactive,
COc1ccc(C(=O)c2ccc(C)cc2)c(O)c1,inactive,
O=[N+]([O-])c1ccc2c(c1)Cc1ccccc1-2,inactive,
CC(C)=CCCC(C)=CC=NO,inactive,
CCC(C)(C)C(=O)O,inactive,
N[C@H](C(=O)O)[C@@H]1CC(Cl)=NO1,,13.7 µM (active)
CCCN(CCC)C(=O)C(CCC(=O)OCCCN1CCN(CCOC(=O)Cc2c(C)n(C(=O)c3ccc(Cl)cc3)c3ccc(OC)cc23)CC1)NC(=O)c1ccccc1 (stereo not given),inactive,
CCN1CCC[C@H]1CNC(=O)c1c(O)c(Cl)cc(Cl)c1OC,inactive,

SMILES,outcome,AC50
CCOc1cc(-c2nccc3cc(OC)c(OC)cc23)cc(OCC)c1OCC,inactive,
C=CC[C@@H]1/C=C(\C)C[C@H](C)C[C@H](OC)[C@H]2O[C@@](O)(C(=O)C(=O)N3CCCC[C@H]3C(=O)O[C@H](/C(C)=C/[C@@H]3CC[C@@H](O)[C@H](OC)C3)[C@H](C)[C@@H](O)CC1=O)[C@H](C)C[C@@H]2OC,,35.9 µM (active)
CC=C(C(=CC)c1ccc(O)cc1)c1ccc(O)cc1,inactive,
CCCC(=O)O[C@]1(C(=O)COC(C)=O)CC[C@H]2[C@@H]3C[C@H](F)C4=CC(=O)C=C[C@]4(C)[C@@]3(F)[C@@H](O)C[C@@]21C,inactive,
c1cnc(N2CCN(Cc3ccc4c(c3)OCO4)CC2)nc1,inactive,
CC(C)=CCC/C(C)=C/CC/C(C)=C/CCC(=O)OC/C=C(\C)CCC=C(C)C,inactive,
CCC(C)=NO[Si](C)(ON=C(C)CC)ON=C(C)CC,inactive,
O=C(Nc1ccc(Oc2ccc(Cl)cc2)c(Cl)c1)c1cc(I)cc(I)c1O,,2.3 µM (active)
NS(=O)(=O)Cc1noc2ccccc12,inactive,
CCN(C=O)CC,inactive,
Nc1ccc(S(=O)(=O)Nc2ccnn2-c2ccccc2)cc1,inactive,
Cc1nccn1CC1CCc2c(c3ccccc3n2C)C1=O (stereo not given),inactive,
O=c1[nH]c2ccc(Cl)cc2o1,inactive,
Cc1ccc2c(Cl)cc(Cl)c(O)c2n1,,13.7 µM (active)
CCCCNC(N)=O,inactive,
CCCCCC1Nc2cc(C(F)(F)F)c(S(N)(=O)=O)cc2S(=O)(=O)N1 (stereo not given),inactive,
COc1ccc2c(c1)c(CC(=O)OCC(=O)O)c(C)n2C(=O)c1ccc(Cl)cc1,inactive,
O=C(O)CNCC(=O)O,inactive,
CN=C(N)NCCC[C@H](N)C(=O)O,inactive,
COc1ccc(C(=O)c2ccccc2O)c(O)c1,inactive,
